This note sets out measurements from the supplement of paper PMC4894684.

The subject of the assay is Toxoplasma gondii RH (in HFF). Briefly: parasite growth relative to the screen mean (all compounds = 100%); higher = less inhibition of parasite growth. To be noted: 5 µM; 72 h; oxygen 21 %. The procedure, abridged: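 Parasite growth was reported relative to the screen mean. In that scale, the mean of all compounds equals 100%, and values are averaged over two screens. Compounds from 10 mM DMSO stocks were pin-transferred to 5 µM final onto confluent human foreskin fibroblasts in 96-well plates, infected within 2 h with RH β-Gal–GFP Toxoplasma (MOI 1:5) and grown 72 h at 21% O2, with parasite number read by a CPRG β-Gal assay against in-plate standard curves. Uninfected host-cell viability was checked with CellTiter-Blue.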

Counter-ions that a name gives are not always drawn. ± gives the standard deviation of the averaged measurements.

`O=C1c2ccccc2S(=O)(=O)N1CCCCN1CCN(c2ncccn2)CC1` [Ipsapirone] registered a parasite growth of 160 ± 46%.

`CCCCC[C@H](O)/C=C/[C@H]1[C@H](O)CC(=O)[C@@H]1CCCCCCC(=O)O` [Alprostadil] displayed a parasite growth of 140 ± 6%.

Compound `COc1ccc2[nH]c(I)c(CCNC(C)=O)c2c1` [2-Iodomelatonin] registered a parasite growth of 106 ± 4.9%.

On to `Cc1c(C(=O)N(C)C2CCCCC2)sc2nc3ccc(N)cc3n12`, for which the parasite growth came to 185 ± 31%.

Compound `O=C(O)C(=O)O.[NH-][C@@H]1CCCC[C@H]1[NH-].[Pt+2]` [Oxaliplatin] came in with a parasite growth of 143 ± 2.5%.

The compound `Cc1ccc(C(=O)Cn2c3c(sc2=N)CCCC3)cc1` [Pifithrin- α hydrobromide] gave a parasite growth of 130 ± 1.9%.

In turn, `C=CCNC(=O)c1cc([N+](=O)[O-])cc2c(=O)[nH]c(Nc3ccc(Cl)c(Cl)c3)nc12` had a parasite growth of 89.6 ± 4.6%.

`CC(C)NCC(O)COc1ccc(CCOCC2CC2)cc1` (stereo unspecified) [Betaxolol hydrochloride] yielded a parasite growth of 89.4 ± 13%.

The compound `COc1cccc(/C=N/N=C/c2cccc(OC)c2)c1` had a parasite growth of 135 ± 4.2%.

`O=C(O)CCC/C=C\C[C@@H]1CO[C@H](C(F)(F)F)O[C@@H]1c1ccccc1O` registered a parasite growth of 102 ± 25%.

Compound `NC(C(=O)O)c1ccc(C(=O)O)c(C(=O)O)c1` (racemic) came in with a parasite growth of 101 ± 31%.

With `Cc1cc(/C(=C/Nc2ccc(Cl)cc2)C(=O)Nc2ccc(Cl)cc2)on1`, the parasite growth came out at 139 ± 40%.

For `CCCn1c(=O)[nH]c2nc(-c3ccc(S(=O)(=O)O)cc3)[nH]c2c1=O`, the parasite growth came to 112 ± 5.7%.

In turn, `Cn1cccc1/C=C1\C(=O)NC(=O)c2ccccc21` displayed a parasite growth of 121 ± 6.4%.

As to `Cc1cccc(/C=C/c2ccccc2)n1`, the parasite growth worked out at 99.2 ± 63%.

As to `COc1ccc(-c2ccc(=N)n(CCCC(=O)O)n2)cc1`, the parasite growth turned out to be 133 ± 26%.
